According to PubChem BioAssay AID1645875 (National Center for Advancing Translational Sciences (NCATS), 2021):
Records with an inconclusive call do not appear. Active and inactive are the calls of the source. Calls come from the whole dose curve; as a rule, active = well fitted inhibition curve with a large enough effect; inconclusive = small, poorly fitted or top-dose-only effect; inactive = no such curve, though single readings can be large or run the other way.

biological target: N-terminal Xaa-Pro-Lys N-methyltransferase 1 (Homo sapiens) (UniProt Q9BV86); experiment: Orthogonal qHTS for Inhibitors of N-terminal methyltransferase 1 (NTMT1): ThioGlo Assay; conditions: NTMT1 SAHH-coupled ThioGlo fluorescence, 30 min; series mostly up to 84.5 µM
In short: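 125 nM NTMT1 pre-incubated 1 min at room temperature with titrated compounds, then 100 uM SAM, 10 uM SAHH and 15 uM ThioGlo3 (final) added. Fluorescence (ex 340/em 450 nm) read before and after 30 min in the dark, normalized to the initial background.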

Chain of N-terminal Xaa-Pro-Lys N-methyltransferase 1 (Homo sapiens) (Q9BV86 whole entry, looked up): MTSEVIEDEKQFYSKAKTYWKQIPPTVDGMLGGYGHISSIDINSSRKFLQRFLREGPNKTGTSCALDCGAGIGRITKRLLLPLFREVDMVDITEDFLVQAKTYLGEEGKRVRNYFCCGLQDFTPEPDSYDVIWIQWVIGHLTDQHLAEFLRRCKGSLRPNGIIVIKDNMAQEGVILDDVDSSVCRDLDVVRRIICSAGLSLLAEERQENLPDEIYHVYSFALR

Compound | Potency
COc1cccc(C2=Nn3c(nnc3-c3ccccc3C)SC2)c1 | 27.4 µM (active)
COc1cc(N2CCC(N3CCN(C)CC3)CC2)ccc1Nc1ncc(Cl)c(-c2c[nH]c3ccccc23)n1 | 17.5 µM (active)
OCc1ccc(-c2ccc(-c3ccc(CO)s3)o2)s1 | 19.2 µM (active)
Cc1ccnc(NC(=S)N2CCN(c3cc(C(F)(F)F)cc(C(F)(F)F)c3)CC2)c1 | 4.35 µM (active)
Fc1cc(Nc2nc(-c3ccncc3)nc3ccccc23)ccc1N1CCNCC1 | 21.8 µM (active)
Cc1cc(O)c2c(c1)C(=O)c1cc(O)cc(O)c1C2=O | 27.4 µM (active)
C=Cc1c(C)c2cc3[nH]c(cc4nc(cc5nc(cc1[nH]2)C(C)=C5CCC(=O)O)C(CCC(=O)O)=C4C)c(C)c3C=C | 15.4 µM (active)
COc1cc2c(NC3CCN(C(C)C)CC3)nc(N3CCCN(CC4CCCCC4)CC3)nc2cc1OCCCN1CCCC1 | 12.3 µM (active)
N#Cc1ccc(Nc2nc(-c3ccc(O)cc3O)cs2)cc1C(F)(F)F | 49.4 µM (active)
COc1cc2c(NC3CCN(CC4CCCCC4)CC3)nc(N3CCCN(C)CC3)nc2cc1OCCCN1CCCCC1 | 43.5 µM (active)
NC(=O)c1cccc(-c2cc(OC(=O)NC3CCCCC3)ccc2O)c1 | inactive
COc1ccc(C2=Nn3c(nnc3-c3ccccc3C)SC2)cc1OC | 34.5 µM (active)
COc1ccc(C2=Nn3c(nnc3-c3ccccc3Cl)SC2)cc1OC1CCCC1 | inactive
O=S(=O)(Cc1ccccc1)Nc1ccc(-c2ccc3c(cnn3-c3ccc(F)cc3)c2)c(C(F)(F)F)c1 | inactive
COc1cc2nc(N3CCCC3)nc(NC3CC3)c2cc1OC | inactive
COc1cc2c(NC3CCN(C)CC3)nc(N3CCCN(C)CC3)nc2cc1OCCCCCN | 30.8 µM (active)
O=C(/C=C/c1ccc(O)c(O)c1)OCCc1ccccc1 | 17.3 µM (active)
Cc1cc(C)nc(NC(=S)N2CCN(c3cccc(S(C)(=O)=O)c3)CC2)c1 | 12.3 µM (active)
CNCCCOc1cc2nc(N3CCCN(C)CC3)nc(NC3CCN(C)CC3)c2cc1OC | 43.5 µM (active)
CCN1CCCN(c2nc(NC3CCN(C(C)C)CC3)c3cc(OC)c(OCCCN4CCCCC4)cc3n2)CC1 | 38.8 µM (active)
O=C1NC(=O)/C(=C/c2ccc(-c3ccc(F)cc3O)o2)S1 | 30.8 µM (active)
COc1ccc(-c2cc3c(C)nc(N)nc3n(C3CCC(OCCO)CC3)c2=O)cn1 (centres undefined) | 13.9 µM (active)
COc1cc2c(NC3CCN(C(C)C)CC3)nc(N3CCCCCC3)nc2cc1OCCCN1CCCC1 | 38.8 µM (active)
COc1ccnc(NC(=S)N2CCN(c3cccc(Cl)c3Cl)CC2)c1 | 3.88 µM (active)
CN=c1nc(-c2ccccc2)n(-c2ccccc2)s1 | 5.55 µM (active)
Cc1cccc(C)c1OCC(N)C(C)C (centres undefined) | 1.54 µM (active)
CC(C)c1cc2c(c(O)c1O)[C@@]13CCCC(C)(C)[C@@H]1[C@H](OC3=O)C2=O | 9.67 µM (active)
Oc1cc2c(c(Cl)c1O)CCNCC2c1ccccc1 (centres undefined) | 30.8 µM (active)
CC(C)c1cc2c(c(O)c1O)[C@@]13CCCC(C)(C)C1[C@@H](O)[C@@H]2OC3=O (some centres undefined) | 12.2 µM (active)
